From PubChem
Hits are enriched below; roughly 19% of the tested compounds scored in any of these assays.
IL1B secr inh: inflammasome signaling inhibition, IL-1 beta readout; THP-1 LPS/ATP IL-1B secretion, AlphaLISA, 16 h; hits give low values; AID 743279; actives 4.7% (n = 360,000); activity change, % at 57.5 µM; in the data active = activity change below about -50%; inconclusive = mostly about -30% to -49%
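THP-1 cells pretreated 1 hr with compounds (up to 57.5 uM final), then stimulated with LPS (250 ng/mL final) plus ATP (1.25 mM final); secreted IL-1B measured by AlphaLISA after 16 hr, decreased signal indicating inhibition.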
ELG1 DNA repair: blocks ELG1-dependent DNA repair in HEK293T cells; HEK293T ELG1-luciferase reporter, luminescence, 16 h; DNA damage induced by 5-fluorouridine; Potency, µM (series often up to 46.1 µM), without a hit: at the top dose activity change, negative = inhibition, usual class: inhibitors; actives 2.3% (n = 330,000); note: potency is the fitted concentration of half-maximal effect; nearly all actives have a fitted effect of over 55% in size
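Overnight (16 hr) co-exposure of 2,000 cells/well to 5-fluorouridine and compound at 37 °C preceded detection. Luciferase was quantified via ONE-Glo luminescence; loss of signal denotes inhibition.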
DT40 TDP1 CPT: DT40-hTDP1 cell growth loss with CPT. chicken DT40 Tdp1-/-;hTDP1 cells + 20 nM CPT, ATP luminescence, 48 h. actives 12% (n = 420,000). Potency, µM (top dose mostly 46.2 µM), without a hit: top-dose activity change, negative = growth inhibition, most hits filed as inhibitors; note: potency is the fitted concentration of half-maximal effect; nearly all actives have a fitted effect of over 55% in size
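Chicken DT40 Tdp1-/- cells complemented with human TDP1, 400 cells/well, exposed to compounds plus 20 nM camptothecin for at least 48 h at 37 C; viability read as ATP content by CellTiter-Glo luminescence.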
TDP1 cell noCPT: qHTS for Inhibitors of human tyrosyl-DNA phosphodiesterase 1 (TDP1): qHTS in cells in absence of CPT; DT40 Tdp1-/- hTDP1 cells, no CPT, ATP luminescence, 48 h; Potency, µM (top dose mostly 46.2 µM), without a hit: top-dose activity change, negative = growth inhibition, actives largely listed as inhibitors; actives 15% (n = 420,000); AID 686978, 2013; note: potency is the fitted concentration of half-maximal effect; nearly all actives have a fitted effect of over 55% in size
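Cells were dispensed at 400 per well, compounds added by pin tool, plates incubated ≥48 hr at 37 °C, then CellTiter-Glo added for 30 min at room temperature before luminescence reading. Line: DT40 Tdp1-/- complemented with hTDP1; camptothecin omitted.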
HT1080 IDH1KD tx: HT-1080 IDH1 knockdown cell toxicity (counter line). HT-1080 IDH1 knockdown viability, ATP luminescence, 48 h. Potency, µM (top dose mostly 46.1 µM), without a hit: top-dose activity, negative = toxicity, hits mostly cytotoxic. actives 2% (n = 360,000). AID 686971;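 note: potency is the fitted concentration of half-maximal effect; 0% = DMSO wells and -100% = cell-free medium wells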
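After a 2 h attachment period, IDH1KD HT-1080 cells took pin-transferred compound for 48 h at 37 °C; ATP-based luminescence after 10 min room-temperature reagent incubation reported viability.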
HT1080NT lethal: kills 2HG-producing HT-1080-NT fibrosarcoma cells; HT-1080-NT fibrosarcoma viability, CellTiter-Glo ATP luminescence, 48 h; Potency, µM (top dose mostly 46.1 µM), without a hit: at the highest dose activity, negative = less viability, actives largely listed as cytotoxic; actives 1.6% (n = 360,000);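 note: NT is the 2HG producing partner of a matched IDH1 knockdown line; potency is the fitted concentration of half-maximal effect; 0% = DMSO-treated cells and -100% = media-only wells without cells; nearly all actives have a fitted effect of over 55% in size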
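Compounds were tested in concentration-response format on HT-1080-NT cells for 48 hours at 37 degrees C. Cell viability came from CellTiter-Glo luminescence; curves were classified by r2, response magnitude and activity.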
* marks the source's active call; other numbers are inactive results; ? = inconclusive; . = not tested or not shown; ! = not active in a repeat; [ ] = remark or other dose. Unless noted, calls come from the whole dose curve; as a rule, active = well fitted curve in the direction sought with a large enough effect; inconclusive = small, poorly fitted or top-dose-only effect, or another doubt; inactive = no such curve, though single readings can be large; an effect the other way counts as inactive or inconclusive. Unless noted, % is set by controls: 0 for no effect and ±100 for the full control effect.

SMILES | IL1B secr inh | ELG1 DNA repair | DT40 TDP1 CPT | TDP1 cell noCPT | HT1080 IDH1KD tx | HT1080NT lethal
CCOC(=O)C1CCN(c2c(N3CCN(Cc4ccccc4)CC3)c(=O)c2=O)CC1 | 0 | 8% | 4% | -14% | -3% | -1%
CC(Nc1ccc(Br)cc1)C(=O)N/N=C/c1ccccc1OCc1ccccc1 (stereo not drawn) | ? | -6% | ? | ? | -1% | 0%
Cc1nn(C)c(C)c1CNC(=O)c1cc2n(n1)C(C(F)(F)F)CC(c1cccs1)N2 (stereo not drawn) | 7 | -15% | 10µM* | 5.8µM* | 0% | 1%
COc1ccccc1N(C)S(=O)(=O)c1ccc(C(=O)N(C)Cc2cccc(F)c2)cc1 | 0 | . | 16µM* | 16µM* | 0% | 6%
CCOc1ccc(CC(=O)Nc2c(C(=O)c3ccccc3)oc3ccc(Cl)cc23)cc1OCC | . | . | 2% | ? | . | .
CC(C)C(=O)c1cn(CC(=O)N2CCCc3ccccc32)c2ccccc12 | -2 | -24% | ? | ? | -12% | 6%
CCOCCCNC(=O)CCN1C(=O)c2ccccc2Sc2ncccc21 | 7 | 7% | -9% | -9% | 27% | 7%
CNC(=S)N/N=C/c1ccc(N(C)C)cc1 | -20 | ? | 5% | ? | -1% | 9%
CCN(CC(=O)NCc1cccs1)C(=O)/C=C/c1cccc(Cl)c1Cl | -2 | 10% | 0% | -16% | 9% | 9%
O=C(NCc1cccnc1)C12CC3CC(CC(Cl)(C3)C1)C2 | 24 | 6% | -12% | 24% | 11% | -3%
CC1CN(C(=O)CCNS(=O)(=O)c2ccc(Br)cc2)CC(C)O1 (stereo not drawn) | 7 | 7% | 7% | 1% | 3% | 4%
O=C1/C(=C/c2ccco2)SC(=S)N1CCC(=O)N1CCCCC1CCO (stereo not drawn) | -76* | 16% | -78% | 21µM* | -2% | -7%
Cc1ccc(C(=O)N2CCN(Cc3nc4sc5c(c4c(=O)[nH]3)CCCC5)CC2)cc1 | 9 | -7% | 29µM* | 21µM* | 12% | 7%
O=C(c1cc(S(=O)(=O)N2CCOCC2)ccc1Cl)N1CCN(c2ccccn2)CC1 | 31 | 0% | -27% | ? | -10% | -14%
COc1cccc(/C=N/NC(=O)c2nnn(-c3nonc3N)c2C(C)C)c1OCc1ccc(F)cc1 | -70* | ? | ? | ? | ? | -22%
COC(=O)c1ccc2nc(-c3ccc(F)cc3)c(Cc3ccccc3OC)n2c1 | 24 | . | 21µM* | 18µM* | 9% | 13%
Cc1oc2cc3oc(=O)cc(C)c3cc2c1C | -7 | ? | -18% | -13% | -3% | 20%
COc1ccc(-c2nnc(SCC(=O)N(C)C3CCCCC3)o2)cc1OC | . | . | 16µM* | 12µM* | . | .
CCCNS(=O)(=O)c1cc(Cl)ccc1OC | -20 | 10% | 11% | -1% | 33% | 10%
COc1ccc(-c2cc(NC=O)c3ncc(-c4ccc(C(C)=O)cc4)n3c2)cn1 | -13 | . | 5.2µM* | 7.3µM* | ? | ?
Cc1cccc(NC(=O)c2cc(S(=O)(=O)N3CCOCC3)cn2C)c1C | 29 | 12% | 5% | 6% | 9% | 0%
CC(C)CCNC(=O)c1cn(C)c2ccc(S(=O)(=O)N3CCOCC3)cc2c1=O | . | . | -20% | -19% | . | .
O=C(COc1ccc(Cl)cc1)Nc1cccc(-c2ccc3nncn3n2)c1 | -18 | 10% | -25% | 16µM* | 2% | 22%
CNCCCCOc1ccccc1-c1ccccc1 | ? | 2% | 26µM* | ? | ? | -19%
CCN(CC)S(=O)(=O)c1ccc(/C=C/C(=O)OCC(=O)NCc2ccco2)cc1 | -10 | 12% | 9.2µM* | ? | 4% | -7%
SMILES | IL1B secr inh | ELG1 DNA repair | DT40 TDP1 CPT | TDP1 cell noCPT | HT1080 IDH1KD tx | HT1080NT lethal
CC(C)(C)C(=O)Nc1cccc(C(=O)OCc2cc(=O)n3nc(C4CCCCC4)sc3n2)c1 | . | . | 5% | -3% | . | .
COc1ccc(-c2nc(NC(=O)C3CC(=O)N(Cc4ccco4)C3)sc2C)cc1 (stereo not drawn) | -28 | 0% | 16µM* | 12µM* | -9% | -5%
COc1ccc(Cl)cc1N(CC(=O)NC(C)(C)C)S(=O)(=O)c1ccc(C)c([N+](=O)[O-])c1 | 17 | -6% | 16µM* | 21µM* | -14% | -12%
NC(=O)CC(NC(=O)c1ccc(Br)cc1)c1ccc(N2CCCCCC2)c([N+](=O)[O-])c1 (stereo not drawn) | -1 | -11% | 16µM* | 16µM* | -3% | -23%
COc1ccc(NC(=O)CC2C(=O)N(c3ccc(C)cc3)C(=O)N2Cc2ccc3c(c2)OCO3)cc1 (stereo not drawn) | . | . | -29% | ? | . | .
Cc1[nH]n(-c2ncc(-c3ccccc3)s2)c(=O)c1C(c1ccc(Cl)cc1)C(C#N)C#N (stereo not drawn) | -64* | ? | ? | ? | 8% | 7%
COc1ncccc1-c1cc2nc(NCCCN(C)C)n(C)c(=O)c2s1 | -4 | . | 8.2µM* | 8.2µM* | -27% | -23%
C/C(=N\NC(=S)NCc1ccccc1)c1ccc2c(c1)OCCO2 | 16 | ? | 16µM* | 23µM* | -13% | -9%
Cc1ccc(-c2nc3cc(C)c(Br)c(C)n3c2Cc2cccc(F)c2)cc1 | 0 | . | 7.3µM* | 10µM* | ? | ?
CCn1c(-c2cccc(OC)c2)nc2cc(NC(C)=O)cc(C(=O)N3CCC[C@H]3C(=O)OC)c21 | . | . | -2% | 5% | . | .
O=C(Nc1cccc(-c2nc3ncccc3o2)c1)c1ccccc1 | 70 | -18% | ? | 12µM* | 15% | 23%
O=C(c1cccc([N+](=O)[O-])c1)N1CCN(CCc2ccncc2)CC1 | . | . | -11% | -3% | . | .
Cc1csc(NC(C)c2nc3cc(Cl)c(Cl)cc3n2CCCO)n1 (stereo not drawn) | -9 | . | ? | -17% | -20% | -27%
O=C(NCc1ccccc1)C1CCN(c2ncnc3c2nc2n3CCCCC2)CC1 | . | . | -2% | -9% | . | .
